# The supplement of paper PMC6992640
# ± gives the standard deviation of the averaged measurements.
# How the values were obtained:
# Test in all cases: cell viability (% of vehicle); higher = less cytotoxic
# [1] = system: HCI01 (cells of a triple-negative basal-like breast cancer xenograft); conditions: 1 µM; 72 h
# [2] = system: UCD52 (cells of a triple-negative basal-like breast cancer xenograft); conditions: 1 µM; 72 h
# [3] = system: WHIM2 (cells of a triple-negative basal-like breast cancer xenograft); conditions: 1 µM; 72 h
# [4] = system: WHIM30 (cells of a triple-negative basal-like breast cancer xenograft); conditions: 1 µM; 72 h
# [5] = system: HCI01; conditions: 10 µM; 72 h
# [6] = system: HCI03 (cells of an ER-positive luminal breast cancer xenograft); conditions: 10 µM; 72 h
# [7] = system: HCI09 (cells of a triple-negative luminal androgen receptor type breast cancer xenograft); conditions: 10 µM; 72 h
# [8] = system: HCI11 (cells of an ER-positive luminal breast cancer xenograft); conditions: 10 µM; 72 h
# [9] = system: HCI13 (cells of an ER-positive luminal breast cancer xenograft); conditions: 10 µM; 72 h
# [10] = system: HCI16 (cells of a triple-negative basal-like breast cancer xenograft); conditions: 10 µM; 72 h
# [11] = system: UCD52; conditions: 10 µM; 72 h
# [12] = system: WHIM2; conditions: 10 µM; 72 h
# [13] = system: WHIM30; conditions: 10 µM; 72 h
SMILES,cell viability [1],cell viability [2],cell viability [3],cell viability [4],cell viability [5],cell viability [6],cell viability [7],cell viability [8],cell viability [9],cell viability [10],cell viability [11],cell viability [12],cell viability [13]
CC(=O)c1cc2c(o1)C(=O)c1ccccc1C2=O [Napabucasin],30.1,29.6,50.3,33.9,54.9 ± 23,54.2,29.1 ± 9.1,21.8,46.9 ± 9.2,58.7,40.3 ± 7.5,72.4 ± 12,45.1 ± 7.3
CN1CCN(CCCN2c3ccccc3Sc3ccc(C(F)(F)F)cc32)CC1.Cl.Cl [Trifluoperazine 2HCl],95.7,82.1,102,84.9,42.8 ± 8.5,57.4,30.2 ± 8,82.1,42.2 ± 2,54.1,33.8 ± 2.4,43.3 ± 3.1,97.8 ± 6.6
CC1CC(=O)NN=C1c1ccc(NN=C(C#N)C#N)cc1 (stereo unspecified) [Levosimendan],89.2,95.2,114,96.7,50.6 ± 31,183,51.9 ± 30,139,145 ± 28,82.2,51.1 ± 2.5,47.8 ± 9.7,86.7 ± 2.7
Cc1c(C(=O)NN2CCCCC2)nn(-c2ccc(Cl)cc2Cl)c1-c1ccc(Cl)cc1 [Rimonabant],87.4,91.1,100,82.6,72.2 ± 38,114,22.2 ± 6.1,87.3,74.2 ± 19,96.7,62.3 ± 10,35.9 ± 10,68.4 ± 15
CNC1CCC(c2ccc(Cl)c(Cl)c2)c2ccccc21.Cl (stereo unspecified) [Sertraline HCl],92.9,78.6,101,85.2,27.7 ± 2.6,74.8,32.2 ± 4.6,79.2,118 ± 3.2,60.4,29.3 ± 0.42,42.8 ± 3.1,58.9 ± 1.9
CC(C)COc1ccc(CNC(=O)N(Cc2ccc(F)cc2)C2CCN(C)CC2)cc1 [Pimavanserin],93.5,83.6,103,88,98.1 ± 1.5,111,56.7 ± 18,81,171 ± 10,87.3,46.4 ± 3.1,43.7 ± 2.7,83.5 ± 3.7
CC(C)(C)Cn1c(N)nc2ccc(-c3[nH]c(C(C)(C)C)nc3-c3ccc(F)cc3)nc21.CS(=O)(=O)O.CS(=O)(=O)O,67.7,46.4,65.4,61.1,58.4 ± 4.5,54.2,36.8 ± 15,81,58.7 ± 0.99,72.3,36.7 ± 1.6,39.5 ± 3.9,64.2 ± 9.7
COC1=C(OC)C(=O)C(CCCCCCCCCCO)=C(C)C1=O [Idebenone],91.1,90.2,107,94.5,34 ± 2.8,107,39.1 ± 18,87.2,92.2 ± 61,104,78.2 ± 6.6,78.4 ± 30,51.9 ± 20
COc1cccc2c1C(=O)c1c(O)c3c(c(O)c1C2=O)CC(O)(C(=O)CO)CC3OC1CC(N)C(O)C(C)O1 (stereo unspecified) [Doxorubicin],80.1,42.1,30.4,44.2,56.3 ± 15,188,28.8 ± 3.4,49.6,176 ± 59,60.4,24.297 ± 0.024,50.6 ± 5.6,80.7 ± 5.3
COc1ccc2cc1Oc1ccc(cc1)CC1c3c(cc4c(c3Oc3cc5c(cc3OC)CCN(C)C5C2)OCO4)CCN1C (stereo unspecified) [Cepharanthine],86.1,52.9,80.7,60.6,57.1 ± 12,64.3,26.6 ± 5.9,73.5,159 ± 37,170,36.2 ± 1.8,64.7 ± 8.1,94.3 ± 9.8
COc1cccc2c1C(=O)c1c(O)c3c(c(O)c1C2=O)C[C@@](O)(C(C)=O)C[C@@H]3O[C@H]1C[C@H](N)[C@H](O)[C@H](C)O1.Cl [Daunorubicin HCl],128,27.8,23.1,48,32.2 ± 4.8,141,32.8 ± 8.5,31.2,41.3 ± 3.9,49.9,30.4 ± 2.6,42.07 ± 0.39,44.6 ± 10
COC(=O)NC(C(=O)NC(Cc1ccccc1)C(O)CN(Cc1ccc(-c2ccccn2)cc1)NC(=O)C(NC(=O)OC)C(C)(C)C)C(C)(C)C (stereo unspecified) [Atazanavir],92.8,80.2,91.7,84.6,88.35 ± 0.71,80,57.5 ± 2,74.5,81.7 ± 5.1,151,51.6 ± 3.1,73.7 ± 1.3,82.1 ± 5.5
CC(C)CC(NC(=O)CNC(=O)c1cc(Cl)ccc1Cl)B(O)O (stereo unspecified),51.7,24.9,130,23.1,53.4 ± 8.3,116,14.9 ± 0.73,174,33.1 ± 5.4,84.6,58.8 ± 3.8,34.22 ± 0.066,80.3 ± 24
CNC(=O)c1cc(Oc2ccc(NC(=O)Nc3ccc(Cl)c(C(F)(F)F)c3)c(F)c2)ccn1 [Regorafenib],103,80.7,99.6,89.9,22.5 ± 4.2,48,13.2 ± 3.8,43.5,83.1 ± 5.7,39.7,117 ± 4.5,30.6 ± 7.5,44.9 ± 1.4
COc1ccc(CN2CCN(C(c3ccc(F)cc3)c3ccc(F)cc3)CC2)c(OC)c1OC.Cl.Cl [Lomerizine HCl],85.2,90.8,99.6,92.2,85.8 ± 25,73.6,58.8 ± 20,78.5,32.61 ± 0.085,87.8,51.5 ± 0.83,48.1 ± 14,80 ± 1
CNC(=O)c1cc(Oc2ccc(NC(=O)Nc3ccc(Cl)c(C(F)(F)F)c3)cc2)ccn1 [Sorafenib],107,67.7,92.6,78,43.2 ± 12,89.2,25.2 ± 2.9,52.4,33.2 ± 5.5,41.1,46 ± 1.8,42.7 ± 5.5,37 ± 2.4
Cl.Cl.O=C1c2c(O)ccc(O)c2C(=O)c2c(NCCNCCO)ccc(NCCNCCO)c21 [Mitoxantrone HCl],105,36.2,27.3,37.2,55.3 ± 38,111,25.9 ± 0.83,55.7,73.4 ± 11,117,27.5 ± 0.38,41.3 ± 18,65.4 ± 12
C=CC(=O)Nc1cc(Nc2nccc(-c3cn(C)c4ccccc34)n2)c(OC)cc1N(C)CCN(C)C,57.6,63,52.7,61.8,41.7 ± 1,39.9,50.4 ± 36,61.3,51.7 ± 3.8,60.7,30.1 ± 0.95,44.5 ± 7.7,41.7 ± 1.9
CC(C)C[C@H](NC(=O)[C@H](Cc1ccccc1)NC(=O)c1cnccn1)B(O)O [Bortezomib],32.8,21.6,24.9,24,–,–,–,–,–,–,–,–,–
CC(NCCCc1cccc(C(F)(F)F)c1)c1cccc2ccccc12.Cl (stereo unspecified) [Cinacalcet HCl],94.5,85.7,76.7,81.6,38.8 ± 2.6,46.8,21.6 ± 4.7,64.8,43.3 ± 2.8,43.6,29.6 ± 2.4,43.2 ± 5.7,27.6 ± 1.3
COc1cc2ncnc(Nc3ccc(F)c(Cl)c3)c2cc1NC(=O)C=CCN1CCCCC1,70.8,40,43.9,54.6,34.5 ± 3.5,49.8,22.3 ± 1.4,57,24.6 ± 15,55.1,29.7 ± 2.9,43.9 ± 9.3,47.4 ± 1.6
CC(NCCCc1cccc(C(F)(F)F)c1)c1cccc2ccccc12 (stereo unspecified) [Cinacalcet],102,78.1,91.9,83.9,33.2 ± 2.7,34.2,17.1 ± 4.2,122,43.4 ± 3,33.5,17.3 ± 0.67,34.7 ± 8.7,35.8 ± 1.6
Clc1ccc(CSC(Cn2ccnc2)c2ccc(Cl)cc2Cl)cc1.O=[N+]([O-])O (stereo unspecified) [Sulconazole Nitrate],95.2,96.5,108,92.9,28.4 ± 6.5,77.3,24.5 ± 2.6,78.3,40.1 ± 3,74.1,35.2 ± 2.8,34.9 ± 8.5,119 ± 0.69
CO[C@@]12[C@H](COC(N)=O)C3=C(C(=O)C(C)=C(N)C3=O)N1C[C@@H]1N[C@@H]12 [Mitomycin C],59.3,88.3,75.4,66.9,46.7 ± 2.1,56.9,35.4 ± 3.3,64.6,45 ± 3.3,61.4,32.3 ± 0.47,47.3 ± 5.7,57.77 ± 0.16
Cl.O.O=C1Cc2cc(CCN3CCN(c4nsc5ccccc45)CC3)c(Cl)cc2N1 [Ziprasidone hydrochloride monohydrate],88.5,94.7,94.5,94.6,33.4 ± 14,64.9,21.8 ± 4.9,36,47.8 ± 5.2,27.2,25 ± 1.1,35.8 ± 1.7,35.7 ± 5.9
CS(=O)(=O)O.Cc1c(O)cccc1C(=O)NC(CSc1ccccc1)C(O)CN1CC2CCCCC2CC1C(=O)NC(C)(C)C (stereo unspecified) [Nelfinavir Mesylate],90.1,61.6,101,81.4,64.3 ± 30,92.1,30.1 ± 3.1,104,48.22 ± 0.17,53.7,48 ± 2,38.4 ± 2,71.9 ± 5.4
Nc1c(CC(=O)[O-])cccc1C(=O)c1ccccc1.O.[Na+] [Amfenac Sodium Monohydrate],97.6,93,115,99.5,56.6 ± 53,102,92.4 ± 14,92.6,114 ± 16,104,62.1 ± 8.9,82.7 ± 3.5,90.11 ± 0.73
CN(C)CCOc1ccc(C(=C(CCCl)c2ccccc2)c2ccccc2)cc1.O=C(O)CC(O)(CC(=O)O)C(=O)O [Toremifene Citrate],127,98.4,119,102,37.2 ± 1.9,63.8,34.3 ± 1.8,86.8,46.4 ± 2.6,73.2,38.3 ± 2.4,43.3 ± 4.1,54.4 ± 4.8
CC1=C(C(=O)OC(C)C)C(c2cccc([N+](=O)[O-])c2)C(C(=O)OC2CN(C(c3ccccc3)c3ccccc3)C2)=C(N)N1 (stereo unspecified) [Azelnidipine],93.6,73.5,85.9,88.3,33.6 ± 1.3,59,21.5 ± 0.58,80.4,41.6 ± 5.9,62,93.5 ± 6.1,61.3 ± 19,57.7 ± 26
C=CC(=O)N1CCC(Oc2cc3c(Nc4ccc(Cl)c(Cl)c4F)ncnc3cc2OC)CC1 [Poziotinib],62.3,36.5,32.9,50.7,39.4 ± 14,48.7,47.1 ± 2.5,48,34.2 ± 4.1,66.1,44.2 ± 4.5,50.5 ± 5.6,35.8 ± 10
